Data: PubChem BioAssay AID1159580 (chemical genetic matrix, 2015)
Out of some 5,500 compounds screened, about 2,000 (36%) were called active. Inconclusive results (about 18%) are left out. Cut-off read from the data, not from the text of the source: active = normalized growth mostly below about 0.91 (no sharp cut-off); inconclusive = no clear call, values can overlap the other calls; inactive = mostly above about 0.92. The list shows a part of the results.

Experiment: chemical genetic growth profiling, strain panel (AID 1159580);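 note: tested at 20 µM; growth read once vehicle control cultures reached saturation at 30 °C; 1 = growth at the plate median or of vehicle wells; lower values mean less growth of the strain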
Details: S. cerevisiae deletion strains, growth OD
[1] = locus YAL040C, strain CLN3, stronger effect = lower value
[2] = locus YDR150W, strain NUM1, stronger effect = lower value
[3] = locus YDR363W, strain ESC2, stronger effect = lower value
[4] = locus YER002W, strain NOP16, stronger effect = lower value
[5] = locus YGR078C, strain PAC10, stronger effect = lower value
[6] = locus YNL128W, strain TEP1, stronger effect = lower value
[7] = locus YNL175C, strain NOP13, stronger effect = lower value
[8] = locus YNL197C, strain WHI3, stronger effect = lower value
[9] = locus YNL224C, strain SQS1, stronger effect = lower value
[10] = locus YNL322C, strain KRE1, stronger effect = lower value
[11] = locus YOR083W, strain WHI5 (second series), stronger effect = lower value
[12] = locus YCL061C, strain MRC1 (second series), stronger effect = lower value
[13] = locus YMR307W, strain GAS1, stronger effect = lower value
[14] = locus YNL153C, strain GIM3, stronger effect = lower value

Measured: normalized growth

C[N+](C)(C)CC=O
inactive: [1] 0.989 | [2] 1.01 | [3] 0.979 | [4] 0.989 | [5] 1.01 | locus YJR075W, strain HOC1, stronger effect = lower value 0.999 | [6] 0.981 | [7] 1 | [8] 1.04 | [9] 0.993 | [10] 0.994 | [11] 1.06 | locus YPL055C, strain LGE1, stronger effect = lower value 1.03

C/C=C(/C)C(=O)O[C@H]1C(C)=C2[C@H]([C@@H]1OC(=O)CCCCCCC)[C@@](C)(OC(C)=O)C[C@H](OC(=O)CCC)[C@@]1(O)[C@H]2OC(=O)[C@@]1(C)O
inactive: [1] 1 | [12] 0.995 | [2] 1.01 | [3] 1.02 | [4] 1.01 | [5] 0.995 | locus YGR229C, strain SMI1, stronger effect = lower value 1.05 | locus YMR263W, strain SAP30, stronger effect = lower value 0.995 | [13] 0.968 | [6] 1.03 | [7] 1.02 | [8] 0.984 | [9] 0.988 | [11] 1

CCCCCC(CC(=O)NO)C(=O)NC(C(=O)N1CCCC1CO)C(C)C (stereo not drawn)
inactive: [1] 0.97 | [12] 0.995 | [3] 1.06 | [4] 0.971 | [5] 0.976 | [14] 0.976 | [7] 0.96 | [8] 0.987 | [9] 1.01 | [10] 1.01 | [11] 0.964 | locus YPL241C, strain CIN2, stronger effect = lower value 0.97

COC(=O)C[C@H]1C(C)(C)C(OC(C)=O)[C@]2(O)C=C3C4CC(=O)O[C@@H](c5ccoc5)[C@]4(C)CCC3[C@@]1(C)C2=O (stereo partly drawn)
inactive: locus YBR021W, strain FUR4, stronger effect = lower value 0.996 | locus YBR229C, strain ROT2, stronger effect = lower value 1 | locus YCL029C, strain bik1, stronger effect = lower value 1.01 | locus YDL035C, strain GPR1, stronger effect = lower value 1 | locus YDL074C, strain BRE1, stronger effect = lower value 1 | locus YDL101C, strain DUN1, stronger effect = lower value 1.01 | locus YDL134C, strain PPH21, stronger effect = lower value 1.02 | locus YDL185W, strain tfp1, stronger effect = lower value 1.02 | locus YDL192W, strain arf1, stronger effect = lower value 1 | locus YDR101C, strain arx1, stronger effect = lower value 1.01 | locus YDR162C, strain NBP2, stronger effect = lower value 1.01 | locus YDR318W, strain mcm21, stronger effect = lower value 1.01 | locus YDR388W, stronger effect = lower value 1 | locus YDR502C, strain sam2, stronger effect = lower value 1.02 | locus YER110C, stronger effect = lower value 1 | locus YER155C, strain BEM2, stronger effect = lower value 1 | locus YER167W, strain BCK2, stronger effect = lower value 1.01 | locus YGL078C, strain dbp3, stronger effect = lower value 1.02 | locus YGL086W, strain mad1, stronger effect = lower value 1 | locus YGL248W, strain PDE1, stronger effect = lower value 1 | locus YGR135W, strain pre9, stronger effect = lower value 1.02 | locus YGR252W, strain gcn5, stronger effect = lower value 0.975 | locus YHR030C, strain SLT2, stronger effect = lower value 1.01 | locus YHR079C, strain IRE1 (second series), stronger effect = lower value 1.02 | locus YHR094C, strain hxt1, stronger effect = lower value 1.01 | locus YHR129C, strain ARP1, stronger effect = lower value 1 | locus YHR200W, strain rpn10, stronger effect = lower value 1.01 | locus YIL066C, strain RNR3, stronger effect = lower value 0.997 | locus YIL073C, strain SPO22, stronger effect = lower value 1.06 | locus YIL125W, strain kgd1, stronger effect = lower value 1.01 | locus YIR030C, strain dcg1, stronger effect = lower value 1 | locus YJL095W, strain BCK1, stronger effect = lower value 1.03 | locus YJL134W, strain LCB3, stronger effect = lower value 1 | locus YJL168C, strain set2, stronger effect = lower value 1.01 | locus YJL187C, strain SWE1 (second series), stronger effect = lower value 1.02 | locus YKL009W, strain mrt4, stronger effect = lower value 0.992 | locus YKL068W, stronger effect = lower value 1.01 | locus YKL085W, strain MDH1 (second series), stronger effect = lower value 1.01 | locus YKL085W, strain MDH1, stronger effect = lower value 1.01 | locus YKR001C, strain vps1, stronger effect = lower value 1.01 | locus YLR039C, strain RIC1, stronger effect = lower value 1.02 | locus YLR058C, strain SHM2, stronger effect = lower value 1 | locus YLR102C, strain apc9, stronger effect = lower value 1.01 | locus YLR268W, strain sec22, stronger effect = lower value 1.01 | locus YLR330W, strain CHS5, stronger effect = lower value 1.01 | locus YLR371W, strain rom2, stronger effect = lower value 1.01 | locus YLR418C, strain cdc73, stronger effect = lower value 1.03 | locus YML016C, strain PPZ1, stronger effect = lower value 0.999 | locus YML032C, strain rad52, stronger effect = lower value 1.01 | locus YML124C, strain tub3, stronger effect = lower value 1.01 | locus YMR078C, strain ctf18, stronger effect = lower value 1.01 | locus YMR223W, strain ubp8, stronger effect = lower value 1.01 | [13] 1.04 | locus YNL067W, strain RPL9B, stronger effect = lower value 1.02 | [14] 1.02 | locus YNL233W, strain BNI4, stronger effect = lower value 1.02 | locus YNL250W, strain rad50, stronger effect = lower value 1.01 | locus YNL271C, strain bni1, stronger effect = lower value 1.01 | locus YNL298W, strain CLA4, stronger effect = lower value 1 | locus YNL307C, strain MCK1, stronger effect = lower value 1.01 | locus YNR052C, strain pop2, stronger effect = lower value 1.01 | locus YOL012C, strain htz1 0.877 | locus YOL147C, strain pex11, stronger effect = lower value 1.01 | locus YOR061W, strain CKA2, stronger effect = lower value 0.997 | locus YOR069W, strain VPS5, stronger effect = lower value 1 | locus YOR136W, strain idh2, stronger effect = lower value 1.02 | locus YOR144C, strain elg1, stronger effect = lower value 1 | locus YOR184W, strain ser1, stronger effect = lower value 0.999 | locus YOR316C, strain cot1, stronger effect = lower value 1.01 | locus YPR119W, strain clb2, stronger effect = lower value 1.02 | locus YPR141C, strain kar3, stronger effect = lower value 1.01 | locus YPR163C, strain tif3, stronger effect = lower value 1.01 | locus YPR167C, strain met16, stronger effect = lower value 1.01 | strain wtn01, stronger effect = lower value 0.991
